# In PubChem BioAssay AID504339 (National Center for Advancing Translational Sciences (NCATS), 2011):
# Screen size: about 390,000 compounds; about 17,000 (4.4%) were called active. Not shown: some 8% with an inconclusive outcome. Shown is part of a subset that was picked to be rich in actives. Values without a mark were called inactive. Calls come from the whole dose curve; as a rule, active = well fitted inhibition curve with a large enough effect; inconclusive = small, poorly fitted or top-dose-only effect; inactive = no such curve, though single readings can be large or run the other way.
# Target: Lysine-specific demethylase 4A (Homo sapiens) (UniProt O75164)
# Assay: qHTS Assay for Inhibitors of JMJD2A-Tudor Domain; note: nearly all actives have a fitted effect of over 50% in size
# Conditions: AlphaScreen JMJD2A-Tudor / H3K4me3 peptide binding; series mostly up to 114 µM; activity change, negative = inhibition: at the top concentration
# Description: JMJD2A is a jumonji-domain-containing lysine demethylase that uses Fe(II) together with 2-OG to effect oxidative demethylation of histones. Methylation is one of many […] modification that affect epigenetic transcription. […] It is proposed that the functions of JmjD2A binding to the histones, is to maintain marks after they are installed and to spread the modifications by […], establishing a self-propagating cycle for rapid methylation over a large area of chromatin. […] Thus, small molecule targeting of the JMJD2A-tudor domain interaction with its target methylhistone mark is expected to enable sophisticated experiments probing the fine regulatory pathways leading to selective demethylation of a given methyllysine locus based on the methylation state of adjacent histone marks. A quantitative high throughput AlphaScreen has been developed to identify small molecule inhibitors based on a protocol published by NCGC and SGC [4].
# Although AlphaScreen has significant advantages with its utility in a variety of epigenetic target assays, the primary screening data provided in this deposition should be used with caution due to the prevalence of screening artifacts. The top compound concentration tested was high (>100uM) in this assay, which increases number of actives and potential artifacts. An AlphaScreen counterscreen is highly recommended to be run against any putative actives to eliminate non-specific artifacts. Alternatively, one can use other AlphaScreen assays in PubChem to filter out promiscuous hits.
# [1] Lee, J. et al. Distinct binding modes specify the recognition of methylated histone H3K4 and H4K20 by JMJD2A-tudor. Nat Struct Mol Biol. 15(1); 109-11. 2008. PMID: 18084306
# [2] Yasgar, et al. Compound Management for Quantitative High-Throughput Screening. JALA. 2008 Apr;13(2):79-89. PMID: 18496600
# [3] Inglese, et al. Quantitative high-throughput screening: a titration-based approach that efficiently identifies biological activities in large chemical libraries. Proc Natl Acad Sci. 1;103(31):11473-8. 2006. PMID: 16864780
# [4] Quinn et al. A homogeneous method for investigation of methyl-dependent protein-protein interactions in epigenetics. Nucleic Acids Res., 38(2):e11. 2010. PMID: […]
# [5] Baell,Holloway. New substructure filters for removal of pan assay interference compounds (PAINS) from screening libraries and for their exclusion in bioassays. J Med Chem. 53(7):2719-40. 2010. PMID: 20131845
# NIH Molecular Libraries Probe Production Network [MLPCN]
# NIH Chemical Genomics Center [NCGC]
# Structural Genomics Consortium (SGC)
# To each well of a 1,536w plate, 2ul of JMJD2A-Tudor (final 100nM) and 1ul biotinylated histone peptide methylated at Lys4 [b-H3(1-18)K4me3] (final 50nM) were added in 1x PBS buffer, pH 7.4, containing 0.01% Tween-20, using a nanoliter dispenser. Formation of a protein-peptide complex proceeded at room temperature for 30 min. A Kalypsys pin-tool transferred 23nl of library compound solution in DMSO to each well. Following a 30 min incubation of the protein-peptide complex with compounds at room temperature, a mixture of 40 µg/mL each streptavidin-coated donor and nickel chelate acceptor AlphaScreen beads (final 10 µg/mL) was added in a 1ul dispense for a final volume of 4ul, followed by a brief centrifugation (1000 rpm, 1 min). Plates were incubated protected from the light for 20 min at room temperature. Microplates were then read on an EnVision multilabel plate reader using the 1,536 plate HTS AlphaScreen aperture (excitation time 80 ms, measurement time 240 ms).
# % is set by controls: 0 for no effect and ±100 for the full control effect; potency is the fitted concentration of half-maximal effect.
# Lysine-specific demethylase 4A (Homo sapiens), sequence (O75164 whole entry, looked up, the tested form may be a part): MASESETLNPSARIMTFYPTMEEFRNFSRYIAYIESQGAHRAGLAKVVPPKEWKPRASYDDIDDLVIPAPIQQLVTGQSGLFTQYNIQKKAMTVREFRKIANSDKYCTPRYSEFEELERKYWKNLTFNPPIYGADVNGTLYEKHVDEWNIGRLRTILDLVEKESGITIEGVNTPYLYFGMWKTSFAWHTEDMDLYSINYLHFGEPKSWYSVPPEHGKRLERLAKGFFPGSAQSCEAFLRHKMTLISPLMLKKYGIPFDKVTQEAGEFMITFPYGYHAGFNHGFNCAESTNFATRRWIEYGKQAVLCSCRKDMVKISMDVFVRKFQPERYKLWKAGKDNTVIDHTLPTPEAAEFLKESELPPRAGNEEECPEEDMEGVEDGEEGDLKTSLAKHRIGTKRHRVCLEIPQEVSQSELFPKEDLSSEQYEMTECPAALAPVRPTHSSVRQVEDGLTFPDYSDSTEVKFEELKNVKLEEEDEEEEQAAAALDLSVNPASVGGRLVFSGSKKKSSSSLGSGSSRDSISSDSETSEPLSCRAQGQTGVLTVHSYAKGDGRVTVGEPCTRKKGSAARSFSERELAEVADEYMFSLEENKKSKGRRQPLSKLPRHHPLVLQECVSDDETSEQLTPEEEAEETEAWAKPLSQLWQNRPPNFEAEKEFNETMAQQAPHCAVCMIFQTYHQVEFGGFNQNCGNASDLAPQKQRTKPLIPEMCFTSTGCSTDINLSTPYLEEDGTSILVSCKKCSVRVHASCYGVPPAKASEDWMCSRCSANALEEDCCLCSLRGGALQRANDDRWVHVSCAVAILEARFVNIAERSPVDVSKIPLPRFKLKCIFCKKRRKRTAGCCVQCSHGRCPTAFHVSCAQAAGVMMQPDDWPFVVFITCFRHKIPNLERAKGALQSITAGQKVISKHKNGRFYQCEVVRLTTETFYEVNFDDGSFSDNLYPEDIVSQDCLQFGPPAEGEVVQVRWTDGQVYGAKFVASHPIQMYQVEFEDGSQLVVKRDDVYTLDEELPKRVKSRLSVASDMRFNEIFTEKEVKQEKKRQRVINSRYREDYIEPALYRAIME
SMILES,"activity change, negative = inhibition",Potency
c1cncc(CNC2=NCCC2)c1,0% [at 57.1 µM],–
O=c1[nH]c(=O)n(Cc2ccccc2)c(O)c1/C=N/Nc1c(F)c(F)c(F)c(F)c1F,2.68%,–
CN1CCN(C(=S)SCC(=O)Nc2ccc(Cl)cc2C(=O)c2ccccc2)CC1,–,44.7 µM (active)
CC/C(=N\NC(=O)c1ccccc1O)c1c(O)n(Cc2ccccc2)c(=O)[nH]c1=O,-0.735% [at 11.4 µM],–
COc1ccccc1N=C1SCCCN1C,–,56.2 µM (active)
O=C(C1CC(=O)N(C2CCCC2)C1)N1CCC2(CC1)OCCO2 (stereo unspecified),-3.52%,–
CNC(=O)O/N=C(\N)Cc1csc2ccc(Cl)cc12,-16.9%,–
O=C(N/N=C/c1c(O)n(C2CC2)c(=S)[nH]c1=O)c1ccccc1Cl,–,89.1 µM (active)
CN(C)/C=C(\C=[N+](C)C)c1[nH]ncc1[N+](=O)[O-],-5.84%,–
CN(C)C(=O)NC(O)C(Cl)(Cl)Cl (stereo unspecified),-1.74%,–
CCC(=O)OC(Cc1ccccc1)(c1ccccc1)C(C)CN(C)C (stereo unspecified),-23.4%,–
Cc1ccc(CN2CCCC(C(=O)c3ccc4c(c3)OCO4)C2)cc1C (stereo unspecified),-17.6% [at 11.4 µM],–
OC(CNC1CCCCC1)c1ccccc1 (stereo unspecified),-6.35%,–
Cc1cc(-c2n[nH]c(=S)n2-c2ccc(C)c(C)c2)no1,–,3.16 µM (active)
Cc1ccc(Cn2nnnc2CN2CCC(n3nnc4ccccc43)CC2)cc1,–,50.1 µM (active)
O=C(c1ccccc1[N+](=O)[O-])N1CCC2(CC1)OCCO2,-6.21%,–
COCCNC(=O)CN1C2CCC1CC(O)(c1cccnc1)C2 (stereo unspecified),-0.69%,–
CC[N+](CC)(CC)CCCCCCCCCC[N+](CC)(CC)CC,-8.14%,–

SMILES,"activity change, negative = inhibition",Potency
CC1CCCCN1Cc1cccnc1 (stereo unspecified),–,8.91 µM (active)
O=c1[nH]c(=O)n(-c2ccc(F)cc2)c(O)c1C=NCCN1CCCCC1,-0.699%,–
O=C1NC(=O)N(Cc2ccco2)C(=O)/C1=C\c1ccc(-c2ccc(F)cc2)o1,-24.6%,–
COc1cccc(N2C(=O)NC(=O)/C(=C\c3ccc([N+](=O)[O-])s3)C2=O)c1,–,35.5 µM (active)
CC1CC=CCC12C(=O)NC(=S)NC2=O (stereo unspecified),-2.78%,–
COC(=O)N(c1ccc(OC)cc1)P1(=S)OCCC(C)O1 (stereo unspecified),–,79.4 µM (active)
Cc1ccccc1NC(=O)COC(=O)c1cc(C)n(C2CC2)c1C,-15.8%,–
COC(=O)C1=C(c2ccc(C(C)=O)cc2)C[C@@H]2CC[C@H]1N2C(=O)NCCNC(C)=O,-20.7%,–
O=C(COC(=O)c1ccccc1)Nc1ccc(Cl)cc1C(=O)c1ccccc1,6.97%,–
Cc1ccccc1N1C(=O)NC(=O)/C(=C\c2cc(C)n(C)c2C)C1=O,-16.1%,–
NCCc1c[nH]c2ccc(O)cc12,-26.6%,–
COc1ccc(N=Cc2c(O)n(C)c(=O)[nH]c2=O)cc1,-10.2%,–
CCC(=O)CC(c1ccc([N+](=O)[O-])cc1)c1c(O)c2ccccc2oc1=O (stereo unspecified),-5.04%,–
Cn1c(O)c(C=NCCN2CCNCC2)c(=O)n(C)c1=O,-6.87% [at 57.1 µM],–
CCOc1ccc(-c2cc(C)[n+](CCN(CC)CC)c(-c3ccc(OCC)cc3)c2)cc1,-5.32%,–
CNP1(NC)=Nc2nn(-c3ccccc3)c(N)c2C(c2ccccc2)=N1,-14.5%,–
C[C@@]1([C@@H](NP(=O)(c2ccccc2)c2ccccc2)c2ccccc2)C[C@H]1CCO,-5.04%,–
Cc1ccc(N(C)C(=O)Oc2cccc3ccc(C)nc23)cc1,-1.27%,–
